Assay outcomes from PubChem BioAssay.
Most compounds without a hit are left out; they make up all but 1.2% or so of the library.
GSH fluor – GSH bead compound fluorescence profile; fluorescence (KMESF) at 10 µM; GSH beads flow cytometry, compound fluorescence 488/530 nm; active compounds read high; 190,000 tested, 0.25% active; in the data active = fluorescence above about 89;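 note: glutathione beads carrying GST-tagged Bcl family fusion proteins plus one bare bead set; values are compound well signal with DMSO vehicle wells as background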
RGS4-Gao reg – modulates binding of RGS4 to human Galphao | 220,000 tested, 0.33% active | P09471 | AID 1415 | Multiplexed bead flow cytometry; actives lie on both sides | binding response (% of control), % at 10 µM; in the data active = binding response below about 49% or above about 150%; inactive = in between;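 note: fluorescent Galphao activated with aluminum fluoride binding bead-coupled RGS4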
Target sequence (P09471 whole entry, looked up): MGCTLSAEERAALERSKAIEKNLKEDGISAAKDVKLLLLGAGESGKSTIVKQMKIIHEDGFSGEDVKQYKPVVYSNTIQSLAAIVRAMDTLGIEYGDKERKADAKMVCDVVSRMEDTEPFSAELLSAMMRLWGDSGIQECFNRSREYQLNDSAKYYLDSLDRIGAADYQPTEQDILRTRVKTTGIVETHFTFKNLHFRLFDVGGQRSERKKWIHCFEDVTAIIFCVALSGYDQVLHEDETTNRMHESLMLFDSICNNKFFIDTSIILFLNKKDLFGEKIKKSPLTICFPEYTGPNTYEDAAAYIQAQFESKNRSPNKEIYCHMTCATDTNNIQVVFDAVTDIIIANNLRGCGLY
RGS16-Gao HTS – regulators of human RGS16-Galphao interaction; bead-based flow cytometry RGS16-Galphao binding, fluorescence; actives lie on both sides; binding response (% of control), % at 10 µM; 220,000 tested, 0.38% active; AID 1441; call rule not given here;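 note: Galphao activated by GDP with aluminum fluoride before binding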
Target sequence (O15492 whole entry, looked up): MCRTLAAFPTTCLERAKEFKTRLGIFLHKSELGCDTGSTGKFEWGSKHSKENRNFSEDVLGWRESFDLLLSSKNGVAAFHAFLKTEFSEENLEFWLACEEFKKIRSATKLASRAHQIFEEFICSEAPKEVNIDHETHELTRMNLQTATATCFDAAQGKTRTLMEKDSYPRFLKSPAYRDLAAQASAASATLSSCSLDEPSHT
Target sequence (P09471 whole entry, looked up): as the sequence (P09471 whole entry, looked up) above
Avidin fluor – avidin bead compound fluorescence profile. Avidin beads, compound fluorescence 488/530 nm, flow cytometry; active compounds read high. fluorescence (KMESF) at 10 µM. 220,000 tested, 0.38% active; in the data active = fluorescence above about 47
RGS8-Gao – human RGS8-Galphao interaction regulation; 220,000 tested, 0.34% active; multiplexed bead flow cytometry, RGS8-Galphao binding; actives lie on both sides; response (percent of control binding), % at 10 µM; P09471; in the data active = response below about 60% or above about 140%; inactive = in between;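 note: Galphao activated as the GDP aluminium fluoride complex binding bead-coupled RGS8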
RGS7-Gao reg – regulators of human RGS7-Galphao interaction; 220,000 tested, 0.35% active; binding response (% of control), % at 10 µM; Multiplexed bead flow cytometry, RGS7-Galphao binding; actives lie on both sides; P09471; in the data active = binding response below about 49% or above about 150%; inconclusive = no clear call, values can overlap the other calls; inactive = in between;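 note: fluorescent Galphao held in activated GDP-AlF4 state binding bead-coupled RGS7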
Starred values were filed as active, the others as inactive.

Results for CCOc1ccc(NC(=S)Nc2ccc(OCC)cc2)cc1 ?
GSH fluor: 14; RGS4-Gao reg: 101; RGS16-Gao HTS: 108; Avidin fluor: 12; RGS8-Gao: 104; RGS7-Gao reg: 101

How did O=C(c1c[nH]c2ccc(S(=O)(=O)N3CCC4(CC3)OCCO4)cc2c1=O)N1CCOCC1 do in these assays?
GSH fluor: 12; RGS4-Gao reg: 100; RGS16-Gao HTS: 99; Avidin fluor: 51*; RGS8-Gao: 101; RGS7-Gao reg: 103

How did CN1CCCN(S(=O)(=O)c2ccc(Cl)c(Cl)c2)CC1 do in these assays?
GSH fluor: 16; RGS4-Gao reg: 102; RGS16-Gao HTS: 100; Avidin fluor: 10; RGS8-Gao: 99; RGS7-Gao reg: 101

How did COc1ccc(-c2[nH]nc3c2C(c2ccc(OC(=O)N4CCOCC4)cc2)C(C#N)=C(N)O3)cc1 (centres undefined) do in these assays?
GSH fluor: 16; RGS4-Gao reg: 44*; RGS16-Gao HTS: 38; Avidin fluor: 13; RGS8-Gao: 52*; RGS7-Gao reg: 45*

What do the screens show for `O=C(Nc1ccc(Cl)cc1Cl)C1=Cc2ccccc2OC1`?
GSH fluor: 14; RGS4-Gao reg: 92; RGS16-Gao HTS: 91; Avidin fluor: 9; RGS8-Gao: 93; RGS7-Gao reg: 84

Results for CCOc1ccccc1NC(=O)N1C2CCCC1CC(NC(=O)C1CC1)C2 (centres undefined) ?
GSH fluor: 96*; RGS4-Gao reg: 101; RGS16-Gao HTS: 98; Avidin fluor: 8; RGS8-Gao: 101; RGS7-Gao reg: 101

What do the screens show for `COCCNC(=S)NNC(=O)c1ccc(-n2cnnn2)cc1`?
GSH fluor: 12; RGS4-Gao reg: 102; RGS16-Gao HTS: 104; Avidin fluor: 11; RGS8-Gao: 101; RGS7-Gao reg: inconclusive

How did CSc1nnnn1-c1c(C)cccc1C do in these assays?
RGS4-Gao reg: 99; RGS16-Gao HTS: 100; Avidin fluor: 7; RGS8-Gao: 101; RGS7-Gao reg: inconclusive

Results for CC(C)COc1ccc(/C(O)=C2/C(=O)C(=O)N(CCN(C)C)C2c2ccncc2)cc1 (centres undefined) ?
GSH fluor: 20; RGS4-Gao reg: 111; RGS16-Gao HTS: 158; Avidin fluor: 19; RGS8-Gao: 115; RGS7-Gao reg: 108

What do the screens show for `COc1ccc(-n2ncc3c(=O)n(Cc4c(F)cccc4Cl)cnc32)cc1`?
GSH fluor: 13; RGS4-Gao reg: 99; RGS16-Gao HTS: 101; Avidin fluor: 11; RGS8-Gao: 99; RGS7-Gao reg: 97

Results for Cn1c(=O)[nH]c(=O)c2[nH]c(NCCCN3CCOCC3)nc21 ?
GSH fluor: 26; RGS4-Gao reg: 109; RGS16-Gao HTS: 121; Avidin fluor: 48*; RGS8-Gao: 95; RGS7-Gao reg: 105

How did N#CCC(=O)Nc1ccccc1C(=O)O do in these assays?
GSH fluor: 264*; RGS4-Gao reg: 110; RGS16-Gao HTS: 131; Avidin fluor: 7; RGS8-Gao: 108; RGS7-Gao reg: 108

How did N#Cc1c(N)oc(-c2ccccc2)c1-c1ccccc1 do in these assays?
GSH fluor: 268*; RGS4-Gao reg: 100; RGS16-Gao HTS: 99; Avidin fluor: 10; RGS8-Gao: 101; RGS7-Gao reg: 98

What do the screens show for `O=C(Cn1cc(C(F)(F)F)ccc1=O)Nc1cccc(S(=O)(=O)N2CCOCC2)c1`?
GSH fluor: 11; RGS4-Gao reg: 106; RGS16-Gao HTS: 99; Avidin fluor: 96*; RGS8-Gao: 101; RGS7-Gao reg: 136

Results for O=C(CSc1nc(-c2ccco2)cc(C(F)(F)F)n1)Nc1cccnc1 ?
GSH fluor: 62; RGS4-Gao reg: 98; RGS16-Gao HTS: 108; Avidin fluor: 59*; RGS8-Gao: 105; RGS7-Gao reg: 124

How did CCOC(=O)C1=C(Cc2ccc(C)cc2)C(=O)c2ccccc2C1=O do in these assays?
GSH fluor: 226*; RGS4-Gao reg: 87; RGS16-Gao HTS: 58; Avidin fluor: 3; RGS8-Gao: 69; RGS7-Gao reg: 79

What do the screens show for `COc1ccc(C(CC(=O)Nc2nccs2)n2cccc2)cc1` (centres undefined)?
GSH fluor: 12; RGS4-Gao reg: 105; RGS16-Gao HTS: 101; Avidin fluor: 49*; RGS8-Gao: 102; RGS7-Gao reg: 107

How did Cc1cc(C)n2nc(C(=O)NC3CCCc4ccccc43)nc2n1 (centres undefined) do in these assays?
GSH fluor: 25; RGS4-Gao reg: 102; RGS16-Gao HTS: 104; Avidin fluor: 9; RGS8-Gao: 105; RGS7-Gao reg: 103

Results for CC12CN3CCN(CC(C3)/C1=N\NC(=O)Nc1cccc(Cl)c1)C2 ?
GSH fluor: 14; RGS4-Gao reg: 100; RGS16-Gao HTS: 103; Avidin fluor: 10; RGS8-Gao: 102; RGS7-Gao reg: 99

What do the screens show for `COc1ccc2[nH]cc(CCNS(=O)(=O)c3ccccc3)c2c1`?
GSH fluor: 11; RGS4-Gao reg: 100; RGS16-Gao HTS: 107; Avidin fluor: 12; RGS8-Gao: 103; RGS7-Gao reg: 102

How did COc1ccccc1CNC(=S)NC1CCCC1 do in these assays?
GSH fluor: 11; RGS4-Gao reg: 107; RGS16-Gao HTS: 104; Avidin fluor: 9; RGS8-Gao: 101; RGS7-Gao reg: 103

How did Oc1ccc(/C=C/c2nc(-c3ccccc3O)n(-c3ccccc3)n2)cc1 do in these assays?
GSH fluor: 9; RGS4-Gao reg: 94; RGS16-Gao HTS: 94; Avidin fluor: 9; RGS8-Gao: 98; RGS7-Gao reg: 95

How did c1ccc2[nH]c(CSc3ncnc4c3oc3ccccc34)nc2c1 do in these assays?
GSH fluor: 15; RGS4-Gao reg: 101; RGS16-Gao HTS: 107; Avidin fluor: 24; RGS8-Gao: 99; RGS7-Gao reg: 103

What do the screens show for `COc1cc(C(=O)Nc2ccc(N(C)C)cc2)cc(OC)c1OC`?
GSH fluor: 6; RGS4-Gao reg: 99; RGS16-Gao HTS: 98; Avidin fluor: 7; RGS8-Gao: 100; RGS7-Gao reg: 98

What do the screens show for `O=C(Nc1c(C(=O)Nc2cccc3ccccc23)cnn1-c1ccccc1)c1ccco1`?
GSH fluor: 99*; RGS4-Gao reg: 101; RGS16-Gao HTS: 105; Avidin fluor: 7; RGS8-Gao: 101; RGS7-Gao reg: 99

Results for O=C(NCc1ccccc1)c1cc2ccccc2o1 ?
GSH fluor: 11; RGS4-Gao reg: 103; RGS16-Gao HTS: 106; Avidin fluor: 13; RGS8-Gao: 102; RGS7-Gao reg: 110

Results for CC(C)[C@H](NC(=O)c1ccccc1)C(=O)OCC(=O)NCCC1=CCCCC1 ?
GSH fluor: 8; RGS4-Gao reg: 113; RGS16-Gao HTS: 140; Avidin fluor: 54*; RGS8-Gao: 111; RGS7-Gao reg: 129

How did CN(CCO)C(=O)c1cccc2c1-c1ccccc1C2=O do in these assays?
GSH fluor: 259*; RGS4-Gao reg: 100; RGS16-Gao HTS: 103; Avidin fluor: 8; RGS8-Gao: 99; RGS7-Gao reg: 104
